# DT40 TDP1 no CPT: qHTS for Inhibitors of human tyrosyl-DNA phosphodiesterase 1 (TDP1): qHTS in cells in absence of CPT; DT40 Tdp1-/- hTDP1 cells, no CPT, ATP luminescence, 48 h; Potency, µM (doses to about 46.2 µM), inactives show at the top dose activity change, negative = growth inhibition, hits mostly inhibitors; 15% of 420,000 active; note: potency is the fitted concentration of half-maximal effect; nearly all actives have a fitted effect of over 55% in size
#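 Growth kinetics read by CellTiter-Glo luminescence after ≥48 hr at 37 °C. Cells: DT40 Tdp1-/- stably carrying human TDP1, 400 per well, compound exposure in the absence of CPT (DMSO vehicle).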
# IL-1B inflam inh: inflammasome signaling inhibition, IL-1 beta readout. activity change, % at 57.5 µM. 4.7% of 360,000 active. THP-1 LPS/ATP IL-1B secretion, AlphaLISA, 16 h; active compounds read low; in the data active = activity change below about -50%; inconclusive = mostly about -30% to -49%
#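 THP-1 cells pretreated 1 hr with compounds (up to 57.5 uM final), then stimulated with LPS (250 ng/mL final) plus ATP (1.25 mM final); secreted IL-1B measured by AlphaLISA after 16 hr, decreased signal indicating inhibition.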
# LDHA block: inhibitors of human lactate dehydrogenase A; P00338; purified LDHA, NADH/diaphorase-resazurin fluorescence; active compounds read low; activity change, % (values are at about 110 or 230 µM); 0.15% of 480,000 active; in the data active = activity change below about -30%; inconclusive = mostly about -25% to -30%;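 note: plate controls were DMSO wells for no effect and wells without enzyme for full effect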
#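 Remaining NADH was detected by diaphorase (0.133 mg/mL) converting 37 µM resazurin to fluorescent resorufin, read at 0 and 20 minutes. The preceding 5-minute room-temperature reaction used 2 nM LDHA, 0.2 mM sodium pyruvate and 0.06 mM NADH at pH 7.4.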
# Gal4-VP16 FLuc: Gal4-VP16 reporter inhibition counter-screen. Potency, µM (series often up to 53.6 µM), for inactives: top-dose activity, negative = inhibition, usual class: inhibitors. Drosophila S2 Gal4-VP16 UAS-luciferase, luminescence, 20 h. 3.5% of 310,000 active;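 note: Gal4-VP16 expression switched on by copper sulfate through the metallothionein promoter; potency is the fitted concentration of half-maximal effect; nearly all actives have a fitted effect of over 50% in size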
# RORgamma inh: ROR gamma (mouse) transcription inhibition. P51450. Drosophila S2 Gal4-RORgamma UAS-luciferase reporter, 20 h. Potency, µM (titrated, usually from 53.6 µM), for the others: at the highest dose activity change, negative = inhibition, most hits filed as inhibitors. 5.4% of 310,000 active. AID 2551; note: potency is the fitted concentration of half-maximal effect; nearly all actives have a fitted effect of over 60% in size
# Target sequence (P51450 whole entry, looked up, the tested form may be a part): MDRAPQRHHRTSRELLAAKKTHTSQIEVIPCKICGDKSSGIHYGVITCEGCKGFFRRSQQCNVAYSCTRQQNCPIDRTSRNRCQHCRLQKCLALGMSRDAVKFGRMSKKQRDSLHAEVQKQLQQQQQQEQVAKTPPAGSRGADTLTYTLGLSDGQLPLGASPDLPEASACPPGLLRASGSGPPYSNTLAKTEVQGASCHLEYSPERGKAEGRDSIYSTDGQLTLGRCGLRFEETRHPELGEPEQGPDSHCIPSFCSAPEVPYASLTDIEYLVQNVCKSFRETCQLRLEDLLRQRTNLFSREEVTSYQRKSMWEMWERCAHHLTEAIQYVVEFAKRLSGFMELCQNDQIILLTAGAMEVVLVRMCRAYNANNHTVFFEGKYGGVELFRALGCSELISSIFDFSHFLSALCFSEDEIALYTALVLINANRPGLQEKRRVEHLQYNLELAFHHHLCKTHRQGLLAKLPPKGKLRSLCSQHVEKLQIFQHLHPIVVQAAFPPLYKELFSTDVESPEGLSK
#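 Luminescence from a UAS-regulated Photinus luciferase reporter in stably transfected Drosophila Schneider cells is measured; decreased signal marks ROR gamma inhibition. Fusion expression is induced by 700 uM copper sulfate for 20 hr.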
# TDP1 cell CPT: DT40-hTDP1 cell growth loss with CPT. Potency, µM (top dose mostly 46.2 µM), for the others: at the top dose activity change, negative = growth inhibition, usual class: inhibitors. chicken DT40 Tdp1-/-;hTDP1 cells + 20 nM CPT, ATP luminescence, 48 h. AID 686979. 12% of 420,000 active; note: potency is the fitted concentration of half-maximal effect; nearly all actives have a fitted effect of over 55% in size
#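 Chicken DT40 Tdp1-/- cells complemented with human TDP1, 400 cells/well, exposed to compounds plus 20 nM camptothecin for at least 48 h at 37 C; viability read as ATP content by CellTiter-Glo luminescence.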
# Starred values were filed as active, the others as inactive; ? = inconclusive; . = no result shown; [ ] = remark or other dose. In the library only some 18% were active in any assay of this set; here they are far more common. Unless noted, calls come from the whole dose curve; as a rule, active = well fitted curve in the direction sought with a large enough effect; inconclusive = small, poorly fitted or top-dose-only effect, or another doubt; inactive = no such curve, though single readings can be large; an effect the other way counts as inactive or inconclusive. Unless noted, % is set by controls: 0 for no effect and ±100 for the full control effect.
SMILES,DT40 TDP1 no CPT,IL-1B inflam inh,LDHA block,Gal4-VP16 FLuc,RORgamma inh,TDP1 cell CPT
CC(=O)N1CC(C)Sc2ccc(S(=O)(=O)NCc3ccc(F)cc3)cc21 (stereo not drawn),?,41,1,-7%,30%,?
CC(=O)c1ccc(-c2cccc([C@H]3[C@@H]4C=CC[C@@H](C)[C@@H]4C(=O)N3Cc3ccccc3)c2)cc1,13µM*,-20,4,-5%,3%,10µM*
N#C/C(=C/c1ccc(OCc2ccccc2C#N)c(Br)c1)c1ccccc1,.,.,11,.,.,.
Cc1c(Br)c2ccccc2n1CC(=O)NCC(=O)N(C)C,.,.,-3,.,.,.
C=CCn1c(=O)/c(=C/c2cc(OC)c(OC)c(OC)c2)s/c1=C(/C#N)c1nc2ccccc2n1C,18µM*,19,-2,0%,-38%,23µM*
Cc1cccc(-n2c(C)n[nH]c2=S)c1,-7%,15,-9,-10%,11µM*,-6%
CCOC(=O)[C@]12CCC=C1N(CCC1=CCCCC1)C(=O)[C@H](CC(=O)NCCCOC)C2,?,0,2,.,.,-22%
COc1cc2c(cc1OC)CN(C(=O)COc1ccccc1C#N)CC2,12µM*,-74*,1,6%,10%,21µM*
Cc1ccc(F)cc1NC(=O)CN1N=C(c2ccccc2)c2cc(Cl)ccc2S1(=O)=O,.,.,4,.,.,.
COc1ccccc1C(=O)N/C(=C\c1ccccc1)C(=O)O,.,.,0,.,.,.
COc1ccccc1N(CC(=O)Nc1ccc2c(c1)OCCO2)S(=O)(=O)c1ccc(C)cc1,9.2µM*,-10,-2,10%,10%,?
Cc1ccc(C)c2sc(NC(=O)c3ccc(N4CCCCC4)c([N+](=O)[O-])c3)nc12,23µM*,?,-6,-11%,-31%,?
CC12CCC(/C(=C/NNc3ccc([N+](=O)[O-])cc3[N+](=O)[O-])C1=O)C2(C)C (stereo not drawn),18µM*,-7,3,.,.,18µM*
Cc1ccc(NS(=O)(=O)c2ccccc2)c(NS(=O)(=O)c2ccccc2)c1,-12%,15,-10,.,.,-27%
N#Cc1ccccc1COc1ccccc1C(N)=O,.,.,4,.,.,.
CCOc1ccc(-n2c(SCC(=O)NC(C)CC)nc3n[nH]c(C)c3c2=N)cc1 (stereo not drawn),18µM*,-15,-6,0%,0%,?
CCOC(=O)C1=C(C)NC(C)=C(C(=O)OCC)C1c1ccc(C)o1,?,-9,2,8%,5%,?
CC(Nc1nc(=S)nc(Nc2ccc(F)cc2)[nH]1)c1ccccc1 (stereo not drawn),?,16,-9,?,?,21µM*
CC1(c2nnc(-c3ccccc3)o2)CC(c2ccc(Cl)cc2)=NO1 (stereo not drawn),-28%,2,-3,-2%,15%,-11%
O=C(/C=C/c1ccc(Cl)cc1)N1CCN(Cc2ccccc2)CC1,?,-75*,-5,-18%,31%,-14%
COC(=O)c1ccc(-c2cc(CC3(C(=O)OC)CCN(C(=O)OC(C)(C)C)CC3)on2)cc1,?,-12,1,3%,12%,23µM*
CSc1ccc(CNc2ccc(Cl)cc2)cc1,-6%,-73*,1,22%,36%,-1%
Cn1c(SCc2cccc(Cl)c2)nc(=O)c2c1NC(=O)CC2c1ccc(OCC(N)=O)cc1 (stereo not drawn),.,.,-1,.,.,.
Cc1ccccc1-c1cn(-c2ccccc2)c(=S)[nH]1,?,-3,-18,10µM*,3.2µM*,?
CCOC(=O)C1=C(O)/C(=C\c2cc(C)n(-c3ccccc3F)c2C)N=C1C,23µM*,5,16,5%,1%,12µM*
CC(=O)c1cccc(-c2ccc3c(c2)C(C)(Cc2ccccc2F)C(=O)N3)c1 (stereo not drawn),18µM*,82,-1,.,.,26µM*
COc1ccccc1CNC(=O)Cn1c(=O)oc2cc(S(=O)(=O)NCc3ccccc3)ccc21,18µM*,.,-3,.,.,10µM*

# Bioassay records as filed in PubChem.
